# Compounds with a hit are over-represented: about 2.2% of the library has one in this group of screens.
# Myeloid diff MLP – compounds promoting myeloid differentiation; calls only at 10 µM; AID 624256; 360,000 tested, 1% active; ER-HoxA9 myeloid progenitors, lysozyme-GFP differentiation, flow cytometry;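 active = normalized GFP-positive differentiation at or above the plate's own cutoff, the solvent-only control mean plus 3 SD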;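 also: cells exposed to compound for four days before flow analysis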
# Cardiac RTF inh – cardiac RTF calcium desensitization. inhibition, % at 7.15 µM. 340,000 tested, 0.12% active. AID 493244. IANBD-labeled cardiac RTF, Ca2+ fluorescence;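 active = inhibition above the mean inhibition of all tested compounds plus 3 SD, cut at about 17% in these data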;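 also: assay run at fixed EC70 calcium of 1.6 mM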
# CRFR2-BP ag – CRF-BP/CRF-R2 complex agonism; AID 588473; HEK293 CRF-R2/CRF-BP, calcium dye fluorescence (FLIPR); percent of saturating CRF peptide response; 350,000 tested, 0.46% active; activation, % at 13.2 µM;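 active = activation of at least 50%, plus an integration ratio under a set limit after plate pattern correction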
# RTF Ca sens act – increases calcium sensitivity of human cardiac regulated thin filaments | IANBD-labeled TnC RTF fluorescence at EC20 calcium; 0% EC20 calcium, 100% full calcium | activation, % at 7.2 µM | 340,000 tested, 0.24% active | AID 493008;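 active = activation above the mean over all tested compounds plus 3 SD, cut at about 30% in these data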;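 also: rise in fluorescence read as greater calcium sensitivity of cardiac thin filaments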
# CRFBP-R2 block – blocks CRF-induced signaling of the CRF-BP/CRF-R2 complex; HEK293 CRF-R2/CRF-BP, CRF-induced calcium fluorescence; 350,000 tested, 0.59% active; inhibition, % at 11.8 µM;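 active = inhibition of the ligand-induced calcium signal above about 50% at the single tested concentration, limit read from the data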
# RTF inh confirm – cardiac RTF calcium sensitivity inhibition, confirmation; shares compounds with Cardiac RTF inh; reconstituted cardiac thin filaments, calcium sensitivity fluorescence; inhibition, % at 7.15 µM; 360 tested, 8% active; AID 504635; in the data active = inhibition above about 18%
# Myeloid diff CP1 – myeloid differentiation induction | calls only | AID 651706 | ER-HoxA9 myeloid progenitors, GFP/Mac1 double-positive flow | shares compounds with Myeloid diff MLP | 2,300 tested, 2% active;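 active = share of green or green-and-red cells above 9 and 9% in run 1 or 4 and 3% in run 2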
# GFP autofluor – flagged as fluorescent in myeloid differentiation counter-screen | shares compounds with Myeloid diff MLP | ER-HoxA9 myeloid progenitors, no estrogen, GFP autofluorescence flow cytometry; vehicle wells 0%, positive control 100% | fluorescence response, % (no concentration beside the values) | 2,300 tested, 7.4% active;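 active = over 5% cells positive for green fluorescent reporter, or over 2% positive for both it and APC stain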
# A number is an active result; - = inactive; . = no result shown; + = active, no number; ! = not active in a repeat.
SMILES,Myeloid diff MLP,Cardiac RTF inh,CRFR2-BP ag,RTF Ca sens act,CRFBP-R2 block,RTF inh confirm,others
Cc1cc(C)n(-c2nnc(C)n2N)n1,-,-,-,-,-,.,
O=Cc1c(Sc2ccccc2)nc2ccccn2c1=O,-,-,-,-,-,.,
Cc1ccc(S(=O)(=O)N(Cc2cc3cccc(C)c3[nH]c2=O)c2ccccc2)cc1,+,-,-,-,-,.,Myeloid diff CP1=-;GFP autofluor=-
N#C/C(=C\C1=C(N2CCOCC2)C(=C/c2cccc([N+](=O)[O-])c2)/CC1)C(=O)Nc1ccccc1F,-,-,-,-,-,.,
Cc1nn(C)c(Sc2ccccc2N)c1[N+](=O)[O-],-,-,-,-,-,.,Myeloid diff CP1=-;GFP autofluor=-
COc1ccc(-c2cc(C(F)F)n3ncc(C(=O)N4CCCCC4)c3n2)cc1,-,-,-,-,-,.,
CC(C)N(Cc1ccccc1)C(=O)COC(=O)c1ccc(O)cc1,-,-,-,-,-,.,
NC(=O)c1ccc(=O)n(C2OC(CO)C(O)C2O)c1 (stereo not drawn),-,-,-,-,-,.,
CN(CCC#N)C(=O)CC1(Cc2ccccc2)CCOC(C)(C)C1 (stereo not drawn),-,-,-,-,-,.,
CCNCCNC(=O)c1c(O)c2cccc3c2n(c1=O)CCC3,-,-,-,-,-,.,Myeloid diff CP1=-;GFP autofluor=-
CCOC(=O)c1c(NC(=O)c2c(-c3ccccc3)noc2C)sc(C)c1-c1ccccc1,+,-,-,-,-,.,
COc1ccc(CC(=O)N2CCN=C2SC)cc1,-,-,-,-,-,.,
COc1cc2c(ccc3cc(OC)c(OC)c(O)c32)cc1O,-,26.3,-,-,-,-,
O=[N+]([O-])c1ccc(OCc2cccc(COc3ccc([N+](=O)[O-])cc3)n2)cc1,-,17.4,-,-,-,-,
COC(=O)c1ccc(OC)c(OC2CCCC2)c1,-,-,-,-,-,.,Myeloid diff CP1=-;GFP autofluor=-
CC1(C)CC(=O)C(C=Nc2ccc(C(=O)c3ccccc3)cc2N=CC2=C(O)CC(C)(C)CC2=O)=C(O)C1,+,-,105,44,-,.,Myeloid diff CP1=-;GFP autofluor=-
Cc1onc(-c2ccccc2Cl)c1C(=O)NCc1ccccc1,-,-,-,-,-,.,
c1ccc(-c2noc(C34CC5CC(CC(C5)C3)C4)n2)nc1,-,18.4,-,-,-,-,
COC(CNC(=O)C1CC(=O)N(CCc2ccc(C)cc2)C1)OC (stereo not drawn),-,-,-,-,-,.,
CSc1ccccc1NC(=O)CN(C)C(=O)COc1cccc2cccnc12,-,-,-,-,-,.,
O=C1CC(C(=O)N2CCCc3ccccc32)CN1c1ccc(Cl)cc1 (stereo not drawn),-,-,-,-,-,.,Myeloid diff CP1=-;GFP autofluor=-
O=C1CCCC(O)=C1C=NCc1ccccc1,-,-,-,-,-,.,
Cc1c2ccccc2nc2c(F)c(NCCO)c(F)c(F)c12,+,-,-,41.6,-,.,Myeloid diff CP1=-;GFP autofluor=78.0
O=C(CSc1nc(-c2ccccc2)nc2c1Cc1ccccc1O2)Nc1ccc(C(=O)O)cc1,-,20.4,-,-,-,-,
C[C@H](O)CC(=O)O,-,19.3!,-,-,-,-,
SMILES,Myeloid diff MLP,Cardiac RTF inh,CRFR2-BP ag,RTF Ca sens act,CRFBP-R2 block,RTF inh confirm,others
COc1ccc(OC)c(S(=O)(=O)NCC(c2ccco2)N2CCc3ccccc3C2)c1 (stereo not drawn),-,17.8,-,-,-,-,
O=C1NC(=S)N(C(=O)c2ccc(F)cc2)/C1=C/c1ccccc1,+,-,-,-,-,.,Myeloid diff CP1=-;GFP autofluor=-
O=S(=O)(Nc1ccncc1)c1cc(Cl)c(Cl)cc1Cl,-,-,-,-,-,.,
O=C1CN(C(=O)COc2ccccc2)CCN1,-,-,-,-,-,.,
CSc1nc(-c2ccccc2)cc(C)c1C#N,-,18.5,-,-,-,-,
Cc1cc(OCCCC(=O)NC2=NCCS2)ccc1Cl,-,17.2,-,-,-,-,
CCCCCNC(=O)C(c1ccc(C#N)cc1)n1c(=O)c(-c2ccco2)nc2ccccc21 (stereo not drawn),-,.,.,.,.,.,Myeloid diff CP1=-;GFP autofluor=-
Cc1ccc(CN(C(=O)c2ccccc2C)C2CCS(=O)(=O)C2)o1 (stereo not drawn),-,-,-,-,-,.,
Cc1ccc(CS(=O)Cc2ccc(C(=O)NCc3ccc(OC(C)C)cc3)o2)cc1 (stereo not drawn),-,27.2,-,-,-,-,
NC(=O)N/N=C/c1ccc(-c2ccc([N+](=O)[O-])cc2)o1,-,-,-,-,-,.,
COCCn1c(=NC(=O)CCS(=O)(=O)c2ccccc2)sc2cc(F)ccc21,-,-,-,-,-,.,
Cc1ccc(/C=N/NC(=O)CNC(=O)COc2ccc(Cl)cc2)o1,+,18.2,-,-,-,-,Myeloid diff CP1=-;GFP autofluor=-
COCCOC(=O)/C(=C/c1ccc(OC(=O)c2ccccc2)cc1)C(C)=O,-,25.4,57.2,-,-,-,
CCOC(=O)N1CCN(c2cc(=O)n(-c3cccc(C)c3)c(=O)[nH]2)CC1,-,-,-,-,-,.,
CCc1ccccc1NC(=O)CNCC(=O)Nc1ccccc1CC,+,-,-,-,-,.,Myeloid diff CP1=-;GFP autofluor=-
CCN1/C(=C\C=C2\C(=O)N(C)C(=S)N2C)Sc2ccccc21,-,-,-,-,-,.,Myeloid diff CP1=-;GFP autofluor=-
CNC(=O)Nc1ccc(Cn2cc(C(F)(F)F)ccc2=O)cc1,-,-,-,-,-,.,
O=C(N/N=C/c1cn(Cc2cccc(F)c2)c2ccccc12)c1cc(O)cc(O)c1,-,21,-,-,-,-,
Cc1ccc(C)c(-c2csc(NC(=O)C3=COCCO3)n2)c1,-,-,-,-,-,.,Myeloid diff CP1=-;GFP autofluor=-
CC(=O)N1CC=C2C(C#N)=C(N)C(C#N)(C#N)C(CCc3ccccc3)C2C1 (stereo not drawn),+,-,-,-,-,.,Myeloid diff CP1=-;GFP autofluor=-
CCc1cccc(CC)c1NC(=O)COC(=O)CCc1cc(OC)c(OC)c(OC)c1,-,18.6,-,-,-,-,
O=C(COc1ccccc1Br)Nc1ccc(S(=O)(=O)N2CCCC2)cc1,-,-,-,-,-,.,
O=C(Cc1ccccc1)N/N=C/c1ccc(-c2ccc([N+](=O)[O-])cc2)o1,+,-,-,-,-,.,Myeloid diff CP1=-;GFP autofluor=-
CCOc1ccccc1-n1c(SCC(=O)N(C(C)C)C(C)C)nnc1-c1cccnc1,-,-,-,-,-,.,Myeloid diff CP1=-;GFP autofluor=-
C[C@H](CO)N1C[C@H](C)[C@H](CN(C)C(=O)NC2CCCCC2)Oc2ncc(Br)cc2C1=O,+,.,-,.,-,.,
CC(C)c1nc(SCC(=O)N2CCCC2)c2c(=O)n(C)c(=O)n(C)c2n1,+,-,-,-,-,.,Myeloid diff CP1=-;GFP autofluor=-
CCN1/C(=C/c2ccc3cc(C)ccc3[n+]2C)Sc2ccc3sccc3c21,-,-,-,-,-,.,

# Screens (PubChem)
